Test results taken from PubChem BioAssay AID488890 (Southern Research Specialized Biocontainment Screening …, 2010).
Out of some 320,000 compounds screened, about 1,300 (0.41%) were called active. Another 3% or so got no clear call; they are omitted. The rule behind the calls is not given here. Only a sample is shown. Results with a measured potency or affinity are listed apart.

test: growth inhibition of non-replicating M. tuberculosis (AID 488890); conditions: Mycobacterium tuberculosis non-replicating, at 25 µM, stronger effect = higher value;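 note: plate controls were DMSO cells for no effect and high antibiotic wells for full effect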

Row | SMILES | inhibition [%]
1 | CC(C)(C)OC(=O)CNC(=O)c1[nH]cnc1C(=O)NC1CCNCC1 | -8.53
2 | COc1ccc(OCCCC(=O)NCc2ccco2)cc1 | 56.7
3 | Cc1ccc(OCCCC(=O)NCc2ccco2)cc1 | 53.7
4 | CC1CCN(C(=O)c2cc3c(=O)n4ccccc4nc3s2)CC1 | -10.7
5 | CCCCN(C)Cc1c(C)[nH]c2ccc(C)cc2c1=O | 3.45
6 | CC(CCc1ccccc1)NC(=O)c1ccc(F)cc1 (configuration not stated) | 65.9
7 | CN(C)CCCN(C(=O)c1ccc(S(=O)(=O)N2CCCCC2)cc1)c1nc2cc3c(cc2s1)OCO3 | 20.6
8 | CC(C)c1ccc(/C=N/NC(=O)c2c(Cl)cnn2C)cc1 | -10.4
9 | CSCCOC(=O)COc1ccc(/C=N/NC(=O)c2nn(C)cc2Cl)cc1 | 75.7
10 | COc1cc(CN2CCN(Cc3ccc(SC)cc3)CC2)cc(OC)c1O | -26.9
11 | N/C(=N\N=C\c1cccs1)SC1CC(=O)N(c2cccc([N+](=O)[O-])c2)C1=O (configuration not stated) | -1.1
12 | COc1ccc(N(CN2C(=O)c3ccccc3C2=O)C(=O)C(C)C)cc1 | 2.08
13 | O=C(Nc1ncc(Cc2ccccc2Cl)s1)c1ccc([N+](=O)[O-])cc1 | -27.1
14 | O=C(Nc1ncc(Cc2ccccc2)s1)C1COc2ccccc2O1 (configuration not stated) | 64
15 | Cc1ccc(C(=O)Nc2ncc(Cc3ccc(F)cc3)s2)o1 | 13.4
16 | CC(=O)Nc1ncc(Cc2cccc(Cl)c2)s1 | 36.5
17 | CC(C)C(=O)Nc1ncc(Cc2ccccc2Cl)s1 | 4.24
18 | Cc1ccc(Cc2cnc(NC(=O)c3ccco3)s2)cc1 | 79
19 | CC(C)C(=O)Nc1ncc(Cc2ccc(Cl)cc2)s1 | 32.4
20 | Cc1ccc(C(=O)Nc2ncc(Cc3ccccc3)s2)o1 | 32.2
21 | O=C(CSc1oc(-c2ccc(F)cc2)nc1S(=O)(=O)c1ccccc1)NCC1CCCO1 (configuration not stated) | -4.84
22 | CCc1cc(CNC(=O)c2ccc(OC3CCN(CCc4ccccc4)CC3)cc2)on1 | 4.71
23 | CN(CC(=O)Nc1cccc(F)c1)C(=O)c1ccccc1Cc1ccccc1 | -4.13
24 | O=C(NCc1ccco1)c1cccc(S(=O)(=O)N2CCCCC2)c1 | 16.4

Row | SMILES | inhibition [%]
25 | CCN1CCN(C(=O)/C(=C/c2ccco2)NC(=O)c2ccccc2)CC1 | -2.48
26 | O=C(CCC(=O)N1CCOc2ccccc21)N1CCCCC1 | -34.4
27 | CN(C)CCCN(C(=O)c1ccc(N2C(=O)CCC2=O)cc1)c1nc2c(F)cccc2s1 | -7.06
28 | CCN1CCCC1CNC(=O)C(=O)NC(C)c1ccccc1 (configuration not stated) | 5.13
29 | COCc1cc(=O)[nH]c(SCC(=O)c2ccccc2)n1 | -7.52
30 | O=C(O)c1cccc(-n2sc3ccccc3c2=O)c1 | -0.63
31 | O=c1c2ccccc2sn1-c1ccc(F)cc1 | -1.44
32 | CC1(C)CC(=O)C2=C(C1)OC1=C(C(=O)CC(C)(C)C1)C2c1ccccc1 | -3.44
33 | COc1ccc(NC(=O)CN(C)C2CCCCC2)cc1Cl | 33.9
34 | Cc1ccc(NC(=O)CN(C)C2CCCCC2)cc1Cl | 72.6
35 | CN(CC(=O)Nc1ccc(S(N)(=O)=O)cc1)C1CCCCC1 | -0.54
36 | Cc1ccc(NC(=O)CN2CCCCCC2)cc1Br | 5.31
37 | CCC(=O)Nc1ccc2oc(-c3cccc(C)c3)nc2c1 | -26.3
38 | COCC(=O)Nc1ccccc1C(=O)Nc1ccc(OC)cc1 | -1.58
39 | COc1ccc(CCN(C)C2CCCN(S(C)(=O)=O)C2)cc1OC (configuration not stated) | -23.7
40 | O=C(CN1CCN(c2ccccc2F)CC1)c1c[nH]c2ccccc12 | 4
41 | COc1ccc(-n2nc(C(=O)NCC(=O)N3CCN(c4ccc(F)cc4)CC3)c3ccccc3c2=O)c(OC)c1 | 3.71
42 | N#Cc1ccc(C(=O)CN2CCN(c3ccccc3)CC2)cc1 | 3.58
43 | COc1ccc(N2CCN(C(=O)C3CCN(C(=O)c4ccc([N+](=O)[O-])cc4)CC3)CC2)cc1 | 21.3
44 | CS(=O)(=O)N(CC(=O)N1CCN(c2ccc(F)cc2)CC1)c1cccc(Cl)c1 | -4.05
45 | O=C(NCc1cccnc1)c1ccc(S(=O)(=O)N2CCCCCC2)cc1 | 5.4
46 | Cc1ccc(NC(=O)COc2ccccc2C=O)cc1Cl | 11.5
47 | CCOCC(=O)Nc1ccc(Br)c(C)c1 | 78.4
48 | COc1cc(NC(=O)COc2ccc(-n3ccnc3)cc2)cc(OC)c1 | 57.6

Row | SMILES | inhibition [%]
49 | O=C(COc1ccc(-n2ccnc2)cc1)Nc1cccc(F)c1 | 62.5
50 | CC(C)c1ccc(NC(=O)COc2ccccc2)cc1 | 75.1
51 | COCC(=O)Nc1ccc(C)c(Cl)c1 | 57.3
52 | Cc1ccc(NC(=O)COc2ccccc2C(=O)Nc2ccccc2)cc1Cl | -4.97
53 | Cc1ccc(NC(=O)CCC(=O)NNC(=O)COc2ccccc2)cc1C | -33.1
54 | CC(C)n1ncc(C(N)=O)c1N | -11
55 | O=C(CO/N=C/c1c(Cl)cccc1Cl)NNC(=O)c1ccc(Cl)cc1 | -1.83
56 | CCn1ccnc1CN(C)C(=O)CCc1nnc(CCC2CCCCC2)o1 | 6.59
57 | Cc1cccc(-n2c(-c3ccncc3)n[nH]c2=S)c1C | 13.2
58 | Nc1nc(SCCC(F)=C(F)F)n[nH]1 | 2.3
59 | O=C(CC(Nc1ccc(Cl)cc1)C(=O)O)c1ccccc1 (configuration not stated) | 58.9
60 | Cc1cccc(OCC(=O)Nc2ccc3nc(C)sc3c2)c1 | 75.1
61 | O=C(CC(Nc1ccccc1)C(=O)O)c1ccccc1 (configuration not stated) | 28.9
62 | Cc1nc2ccc(NC(=O)Cc3cccc(F)c3)cc2s1 | 3.01
63 | CC(=O)c1ccccc1OCc1ccc(S(=O)(=O)Cc2ccccc2)cc1 | 46
64 | O=C(NCc1ccccc1F)C1CCCN1C(=O)Nc1ccc(F)cc1 (configuration not stated) | 5.39
65 | CC1CN(C(=O)COc2ccc3ccccc3c2Br)CC(C)O1 (configuration not stated) | 3.67
66 | O=C(NCc1cccnc1)C(=O)N/N=C/c1ccccc1[N+](=O)[O-] | 0.97
67 | CC(=O)[C@@]1(O)CCC2C3CC=C4C[C@@H](O)CC[C@]4(C)C3CC[C@@]21C (some centres not stated) | -5.65
68 | Clc1ccc(Cc2noc(-c3cccs3)n2)cc1 | 78.5
69 | Clc1ccc(Cc2nnc(-c3ccccc3Br)o2)cc1 | 69.1
70 | Cc1nnc(SCc2nnc(-c3cccs3)o2)s1 | 72.4
71 | Fc1ccc(CSc2nnc(-c3ccncc3)o2)cc1 | 73.6
72 | Cc1nnc(SCc2nnc(-c3cccs3)o2)n1C | -12.8

Row | SMILES | inhibition [%]
73 | COc1cccc(C(=O)CSc2nnc(-c3cccs3)o2)c1 | 65
74 | CCSc1nnc(-c2cccs2)o1 | 58.5
75 | c1csc(-c2nnc(COc3ncnc4sccc34)o2)c1 | 10.4
76 | CCOC(=O)c1cnc(SCc2ccc(C(C)(C)C)cc2)nc1N | 14.9
77 | CCOC(=O)C(NC(=O)Nc1ncccn1)(Oc1ccccc1)C(F)(F)F (configuration not stated) | -3.5
78 | COc1ccc(N2CCOCC2)c(NC(=O)c2ccc(Br)o2)c1 | 10
79 | Cc1cc(C)n2[nH]c(=O)c(N=Nc3ccc(S(N)(=O)=O)cc3)c2n1 | -1.74
80 | COc1cccc(N=Nc2c(=O)[nH]n3c(C)cc(C)nc23)c1 | 65.1
81 | Cc1cc(C)n2[nH]c(=O)c(N=Nc3ccccc3)c2n1 | -9.77
82 | Cc1cc(C(F)(F)F)n2[nH]c(=O)c(N=Nc3ccccc3)c2n1 | -0.96
83 | Cc1ccc(NC(=O)OCCNC(=O)OC(C)C)cc1 | 13.6
84 | C/C(=C/C(=O)O)C(=O)Nc1cccc(C(F)(F)F)c1 | 37.8
85 | CC(=O)Nc1ccc(/C=C/c2ccc3c([N+](=O)[O-])cccc3n2)cc1 | 10.1
86 | COc1cc(/C=C/c2ccc3cccc([N+](=O)[O-])c3n2)ccc1OCC(=O)O | 31.6
87 | CN1/C(=C\C(=O)COC(=O)CN2C(=O)C3CC=CCC3C2=O)C(C)(C)c2ccccc21 (configuration not stated) | 19.7
88 | CN1/C(=C\C(=O)COC(=O)c2ccco2)C(C)(C)c2ccccc21 | 64.9
89 | CN1/C(=C\C(=O)COc2ccc3c(c2)OCO3)C(C)(C)c2ccccc21 | 43
90 | CN1/C(=C\C(=O)COC(=O)c2ccc(O)cc2)C(C)(C)c2ccccc21 | 57.9
91 | COC(=O)c1ccccc1NC(=O)COc1ccc2c(c1)OCO2 | 70.5
92 | O=C(N/N=C/c1c[nH]c2ccccc12)C1CC(=O)N(c2ccccc2)C1 (configuration not stated) | 12.1
93 | Cc1cc(C(=O)COC(=O)c2cccnc2Cl)c(C)n1C | 7.66
94 | Cc1cc(C(=O)COc2ccc(F)cc2Br)c(C)n1C | 11.3
95 | CCN(CC)c1ccc2c(C)c(Cl)c(=O)oc2c1 | 2.25
96 | CCN(CC)c1ccc2c(Cl)cc(=O)oc2c1 | 11.8

Row | SMILES | inhibition [%]
97 | Cc1cc(C)cc(OCC(=O)Nc2cccc(S(=O)(=O)NC3=NCCC3)c2)c1 | 5.82
98 | COC(=O)N/N=C/c1cc(Br)ccc1O | 27.7
99 | O=C(N/N=C/c1cc(Br)ccc1O)Nc1ccccc1 | 14.3
100 | O=C(CNC(=O)c1ccccc1Br)N/N=C/c1cc(Br)ccc1O | 17.8
101 | Oc1ccc(Br)cc1/C=N/NC(=S)NCCc1ccccc1 | 45.2
102 | O=C(CNC(=O)c1ccccc1)N/N=C/c1cc(Br)ccc1O | 38.3
103 | O=C(N/N=C/c1cc(Br)ccc1O)c1ccncc1 | 63.8
104 | COc1cccc(-c2nc(CS(=O)(=O)CC(=O)NCCCN3CCN(C)CC3)c(C)o2)c1 | -1.26
105 | C/C(=N\N=C1\NC(=O)C(CC(=O)Nc2ccc(C)c(Cl)c2)S1)C(C)(C)C (configuration not stated) | 38.8
106 | CCCn1c2c(c(O)c(C(=O)Nc3ccc(OC)cc3)c1=O)CCCC2 | 11.5
107 | CC1(C(=O)NC(=S)N(CCC#N)Cc2cccnc2)CC1(Cl)Cl (configuration not stated) | 12.4
108 | Cc1ccc(NC(=O)COC(=O)CC2CC3CCC2C3)cc1S(=O)(=O)N1CCOCC1 (configuration not stated) | 9.66
109 | COC(=O)CCN1CCN(S(=O)(=O)c2ccccc2Br)CC1 | -21.4
110 | Cc1cc(C)n(-c2ccccc2[N+](=O)[O-])n1 | 24.1
111 | COc1ccccc1/C=N/Nc1cc(C)nc(N2CCOCC2)n1 | 8.69
112 | O=[N+]([O-])c1ccccc1/C=N/Nc1nc(N2CCCC2)nc(N2CCCC2)n1 | 18.8
113 | Cc1cc(N/N=C/c2ccc(O)cc2O)nc(-c2ccccc2O)n1 | 0.04
114 | COc1ccccc1/C=N/Nc1nc(C)cc(C)n1 | 20.8
115 | COc1ccc(/C=N/Nc2cc(C)nc(N3CCOCC3)n2)c(OC)c1 | -23.5
116 | COc1ccc(OC)c(/C=N/Nc2cc(C)nc(N3CCOCC3)n2)c1 | 8.92
117 | Cc1cc(N/N=C/c2ccc(O)cc2O)nc(N2CCOCC2)n1 | 6.6
